PubChem BioAssay (NCI)
Compounds without any hit were thinned out: in the full panel of roughly 79,000, 15% have a hit. Active and inactive are the calls of the source. Cut-off read from the data, not from the text of the source: active = growth inhibition above about 70%; inactive = the rest.

Columns and labels:
[1] = NCI Yeast Anticancer Drug Screen. Data for the rad50 strain (AID 155);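 note: 0% = growth of vehicle-only cultures of the same strain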; details: S. cerevisiae rad50 strain growth inhibition; at 50.0 µM; stronger effect = higher value
Procedure, shortened: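 Compounds were tested on a yeast strain with an engineered DNA damage repair alteration; the reported value is growth inhibition normalised to vehicle treatment.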

[2] = NCI Yeast Anticancer Drug Screen. Data for the mec2-1 strain (AID 157); details: S. cerevisiae mec2-1 strain, at 50.0 µM, stronger effect = higher value
Procedure, shortened: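 Vehicle-treated cultures served as reference for growth inhibition of compound-exposed mec2-1 yeast.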

[3] = NCI Yeast Anticancer Drug Screen. Data for the sgs1 mgt1 strain (AID 161);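 note: 0% = growth of cultures given vehicle only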; details: S. cerevisiae sgs1 mgt1 strain, at 50.0 µM, stronger effect = higher value
Procedure, shortened: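 Genetically altered yeast, compound exposure, growth inhibition relative to vehicle.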

[4] = NCI Yeast Anticancer Drug Screen. Data for the cln2 rad14 strain (AID 165);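 note: 0% = growth equal to vehicle treated cultures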; details: S. cerevisiae cln2 rad14 strain, at 50.0 µM, stronger effect = higher value
Procedure, shortened: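 Each compound was tested on cln2 rad14 yeast. Inhibition of growth was calculated against vehicle-exposed controls.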

[5] = NCI Yeast Anticancer Drug Screen. Data for the bub3 strain (AID 167); details: S. cerevisiae bub3 mutant strain, at 50.0 µM, stronger effect = higher value
Procedure, shortened: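 Growth of a checkpoint-deficient yeast mutant is measured after compound exposure. Values represent inhibition relative to vehicle.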

[6] = NCI Yeast Anticancer Drug Screen. Data for the mlh1 rad18 strain (AID 175); details: S. cerevisiae mlh1 rad18 strain growth inhibition; at 50.0 µM; stronger effect = higher value
Procedure, shortened: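 Vehicle-treated cultures served as the reference for growth inhibition in a yeast strain carrying DNA damage repair alterations exposed to each compound.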

Measured: growth inhibition

CC1(C)O[C@H]2[C@H](O)C[C@](O)(CO)C[C@H]2O1
inactive: [1] 1.3% | [2] 3.85% | [3] -0.65% | [4] -27.6% | [5] -9.25% | [6] 1.25%

Cn1c(=O)c2c(ncn2CCNCC(O)c2cc(C(C)(C)C)c(O)c(C(C)(C)C)c2)n(C)c1=O (centres undefined)
inactive: [1] 31.2% | [2] 6.35% | [3] 19% | [4] 16.8% | [5] -3.2% | [6] 11.2%

O=S(=O)(NOCCCCONS(=O)(=O)c1ccccc1)c1ccccc1
inactive: [1] 27.6% | [2] 17.6% | [3] 11.2% | [5] 26.3% | [6] -6.15%
active: [4] 92.1%

N#Cc1c(-c2ccco2)cc(-c2ccc(N)cc2)[nH]c1=O
inactive: [1] -0.6% | [2] 4.7% | [3] 17.7% | [4] 15.8% | [5] -8.9% | [6] 6.9%

Cc1nc(=S)c2[nH]c(=S)[nH]c2[nH]1
inactive: [1] -2.7% | [2] -16.1% | [3] -3.8% | [4] -18.8% | [5] -1.9% | [6] -8.2%

CC(C)OC(=S)SCC(=O)c1ccc(-c2ccccc2)cc1
inactive: [1] 1.7% | [2] 17.5% | [3] 21.3% | [4] -2.45% | [5] 30.9% | [6] 8.75%

Nn1c(=O)[nH]c2ncn(Cc3ccccc3)c2c1=O
inactive: [1] 4.3% | [2] -21.9% | [3] 9.2% | [4] 16.9% | [5] -3% | [6] 3.35%

CCOC(=O)/C(C#N)=C/c1ccc(O)c(OC)c1
inactive: [1] 30.4% | [2] -8.5% | [3] 4.95% | [4] 14.5% | [5] 12.6% | [6] 23.3%

SC(S)(Cc1ccccc1)Cc1ccccc1
inactive: [1] -6.4% | [2] 2.2% | [3] 16.4% | [4] -9.65% | [5] 35.1% | [6] 1%

O=C(O)c1cc(C(=O)O)c(-c2ccccc2)c(-c2ccccc2)c1
inactive: [1] 8.9% | [2] 2.25% | [3] -4.05% | [4] 0.65% | [5] 1.4% | [6] -5.3%

CCCCCCCCCCCCCCCOc1cc(OC)ccc1-c1nnc(SC)s1
inactive: [1] -15.2% | [2] -15.6% | [3] -24.1% | [4] -3.05% | [5] -11.5% | [6] -5.7%

Cc1cc(=O)n(NC(N)=O)c(C)c1C(=O)O
inactive: [1] -0.8% | [2] 0.45% | [3] -13.8% | [4] -29.5% | [5] -1.3% | [6] -5.45%

C=CCNC(=S)Nc1ccc(OC(=O)NC2CCCCC2)cc1
inactive: [1] 6.4% | [2] 23.6% | [3] 15.1% | [4] -7.85% | [5] -2.4% | [6] 31.9%

CCN(CC)CN(CC)CC
inactive: [1] 13.7% | [2] -9.2% | [3] 7.6% | [4] 21.4% | [5] 10.9% | [6] 9.25%

Cc1ccc(C(=O)CCC(=O)OCC(=O)c2ccc(-c3ccccc3)cc2)cc1
inactive: [1] -7.95% | [2] 11.3% | [3] -1% | [4] 14.8% | [5] -6% | [6] -20.1%

CC(=O)Nc1cc(F)c(NC(C)=O)c(F)c1
inactive: [1] -2.05% | [2] -1.95% | [3] -18.9% | [4] -15.2% | [5] -9.05% | [6] -10.3%

COc1ccc2oc(=S)[nH]c2c1
inactive: [1] 11.8% | [2] 8.6% | [3] 54.1% | [4] 9.4% | [5] -4.45% | [6] 42.7%

CCOC(=O)CSc1nc(N)c2c(-c3ccccc3)c3c(nc2n1)CCCC3
inactive: [1] -23.1% | [2] 11.1% | [3] 10.8% | [4] 33.1% | [5] 21.7% | [6] 17.7%

O=C(O)/C=C\CCCCC(=O)O
inactive: [1] 35.4% | [2] 0.95% | [3] 15.1% | [4] 6.75% | [5] 13.8% | [6] 37.5%

COC(=O)C(C)(N)Cc1ccc(O)c(C)c1 (centres undefined)
inactive: [1] 3.6% | [2] 10.8% | [3] 0.5% | [4] -10.3% | [5] -4.05% | [6] -9.9%

O=C1c2cc3c(-c4ccccc4)oc(-c4ccccc4)c3cc2C(=O)c2c(O)ccc(O)c21
inactive: [1] 1.2% | [2] -7.15% | [3] -20.6% | [4] -4.7% | [5] -5.75% | [6] 5.5%

O=C(Nc1ccccc1)Nc1cc(C(F)(F)F)ccc1Cl
inactive: [1] 36% | [2] 18.6% | [3] 4.15% | [4] -10.2% | [5] 2.95% | [6] -17.1%

CCOC(=O)CC1(C)OCCO1
inactive: [1] 31.9% | [2] 11.4% | [3] 8.95% | [4] 21.8% | [5] 21.3% | [6] 28%

c1cn(C23C4C5C6C4C2C6C53)cn1 (centres undefined)
inactive: [1] 2.65% | [2] -11.2% | [3] 2.5% | [4] 18.1% | [5] -6% | [6] 15.9%

CC1(C)CC(=O)C(C=NC(=O)c2ccncc2)=C(O)C1
inactive: [1] -25.1% | [2] 19.7% | [3] -3.55% | [4] -3.8% | [5] 14.9% | [6] -40.4%

COC(=O)C12OCC34C(CC5C(C)=C(O)C(=O)CC5(C)C3C(O)C1O)OC(=O)C(OC(C)=O)C24 (centres undefined)
inactive: [2] 69.5%
active: [1] 81.5% | [3] 80.5% | [4] 79.3% | [5] 79% | [6] 84.2%

CCN(CC)c1ccc(/C=C(\C)c2nc3ccc(Cl)cc3[nH]2)cc1
inactive: [1] -5.35% | [2] 6.6% | [3] 4.5% | [4] 7% | [5] -5.95% | [6] -4.75%

S=c1o[nH]c(-c2ccccc2)c1C=Nc1ccccc1
inactive: [1] -5.45% | [2] 17.5% | [3] 13.9% | [4] 26.6% | [5] 5.35% | [6] 6.15%

CCOC(=O)c1cc2c(nc1C)-c1cc(Cl)ccc1OC2OCc1ccccc1 (centres undefined)
inactive: [1] -1.65% | [2] -3% | [3] -21.6% | [4] -3.55% | [5] -12.2% | [6] 4.3%

CN/N=C(\C)CC(=O)Nc1cccc(Cl)c1C
inactive: [1] -13.7% | [2] -17.6% | [3] -1.15% | [4] 17.2% | [5] -15% | [6] 1.9%

CCOC(=O)N1CCCCC1
inactive: [1] -3.1% | [2] 5% | [3] 3.05% | [4] -16.1% | [5] -3.3% | [6] 5.95%

O=Cc1c[nH]c2ccccc2c1=O
inactive: [1] 17.1% | [2] 0.9% | [3] 1.05% | [4] 3.55% | [5] 30.4% | [6] 10.9%

CCN(CC)CCOC(=O)Cc1cccc2c(=O)cc(-c3ccc(OC)cc3)oc12
inactive: [1] 50.4% | [2] -9.95% | [3] -12.4% | [4] 8.9% | [5] -10.2% | [6] -45.4%

CC1CC(=O)Nc2ccccc2N1C(=O)C1CC1 (centres undefined)
inactive: [1] -8.15% | [2] -33.4% | [3] -2.75% | [4] 2.7% | [5] -11.6% | [6] -1.85%

O=C1CC(NC(=O)c2ccccc2)C(=O)O1 (centres undefined)
inactive: [1] -5.75% | [2] 3.4% | [3] 18.8% | [4] -31.1% | [5] 4.3% | [6] -21.4%

O=C(OCc1ccc([N+](=O)[O-])cc1)N1c2ccccc2[C@@]23O[C@]24CCC[C@H]3C#C/C=C\C#C[C@H]14
inactive: [1] 22.1% | [2] 25.2% | [3] 2.45% | [4] -13.6% | [5] 9.85% | [6] -32.6%

CCOC(CN=CC1CCC=CO1)OCC (centres undefined)
inactive: [1] 10.9% | [2] -5.35% | [3] 2.85% | [4] -1.55% | [5] -1.5% | [6] 6.65%

CCCCCCCCCCCCOc1ccc(Sc2ccc([N+](=O)[O-])cc2)cc1
inactive: [1] 30.2% | [2] 2.55% | [3] 35.1% | [4] -34.3% | [5] 5.1% | [6] 25.8%

CCCC(C)C1(CCC)C(=O)N=C(N)N=C1N (centres undefined)
inactive: [1] 3.8% | [2] 7.75% | [3] -3.9% | [4] 12.4% | [5] -2.8% | [6] -10.5%
